# In ChEMBL document CHEMBL3433997, “St. Jude Leishmania screening dataset” (2016):
# How the values were obtained:
# Format in all cases: functional
# [1] = target: Solute carrier family 2, facilitated glucose transporter member 1 (Homo sapiens) (UniProt P11166); assay: ST_JUDE_LEISH: Cytotoxicity at 2uM final concentration against transgenic Leishmania Mexicana promastigotes LmGLUT1 that are glucose transport deficient and complemented with the human glucose transporter GLUT1. Activity is measured by DNA content using SYBR green in vitro
# Chain of Solute carrier family 2, facilitated glucose transporter member 1 (Homo sapiens) (P11166 whole entry): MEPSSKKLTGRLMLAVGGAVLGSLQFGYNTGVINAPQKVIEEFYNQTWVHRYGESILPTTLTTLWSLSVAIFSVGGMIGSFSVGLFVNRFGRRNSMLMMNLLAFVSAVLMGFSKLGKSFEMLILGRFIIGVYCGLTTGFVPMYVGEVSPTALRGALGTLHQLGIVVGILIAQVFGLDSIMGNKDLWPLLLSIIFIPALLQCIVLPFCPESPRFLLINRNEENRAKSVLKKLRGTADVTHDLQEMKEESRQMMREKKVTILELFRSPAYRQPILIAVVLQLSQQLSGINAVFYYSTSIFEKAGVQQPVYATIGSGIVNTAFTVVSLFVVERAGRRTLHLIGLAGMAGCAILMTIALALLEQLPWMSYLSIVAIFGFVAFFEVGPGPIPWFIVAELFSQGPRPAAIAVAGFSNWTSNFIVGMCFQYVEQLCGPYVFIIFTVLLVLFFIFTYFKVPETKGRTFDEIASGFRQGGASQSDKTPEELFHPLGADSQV
# [2] = target: Hexose transporter 1 (Plasmodium falciparum) (UniProt O97467); assay: ST_JUDE_LEISH: Cytotoxicity at 2uM final concentration against transgenic Leishmania Mexicana promastigotes LmPfHT that are glucose transport deficient and complemented with the Plasmodium falciparum hexose transporter. Activity is measured by DNA content using SYBR green in vitro
# [3] = target: Glucose transporter (Leishmania mexicana) (UniProt O61059); assay: ST_JUDE_LEISH: Cytotoxicity at 2uM final concentration against transgenic Leishmania Mexicana promastigotes LmGT2 that are glucose transport deficient and complemented with the L. Mexicana glucose transporter 2. Activity is measured by DNA content using SYBR green in vitro
SMILES,inhibition [1] [%],inhibition [2] [%],inhibition [3] [%]
COc1ccc(OC)c(CC2c3ccc(Br)c(O)c3CCN2C)c1 (centres undefined),1.36,1.41,2.33
CCc1c(C)nc(-n2nc(C)cc2NC(=O)C(CC)c2ccccc2)[nH]c1=O (centres undefined),18.6,7.02,-2.05
CNC(=N)c1ccc(NC(=O)c2ccc(C(=O)Nc3ccc(C(=N)NC)cc3)cc2)cc1,1.44,2.97,1.84
C=C1N(C)c2cc([N+](=O)[O-])c(N)cc2C1(C)C,0.68,-0.1,-1.11
CC(C)(C)c1nn(-c2ccc(Cl)cc2)c2[nH]c(=O)c(CNCc3ccc4c(c3)OCO4)cc12,4.55,3.31,5.03
CNC(=O)c1cnc(Nc2ccc(N3CCOCC3)cc2)nc1Nc1cccc(O)c1,3.92,5.41,-1.69
COc1cc(Br)ccc1N1CCN(CCCCNC(=O)c2ccc(NC(=O)c3ccc(Cl)cc3)cc2)CC1,2.1,2.33,1.5
COc1ccc(OC)c(-c2ccc(O)c(CNCC(C)c3ccccc3)c2)c1 (centres undefined),-0.66,-0.62,-1.24
CCCS(=O)(=O)N1CCC(CO)(Cc2ccccc2C(F)(F)F)CC1,2.81,3.09,2.87
O=C(Nc1cccc(-c2cccc(-c3nc4cc(F)ccc4[nH]3)c2)c1)c1csnn1,6.12,4.57,1.83
O=C(Nc1ccc(Cl)c(C(F)(F)F)c1)Nc1ccc(Cl)c(C(F)(F)F)c1,0.91,1.04,2.07
COc1cccc(CN2CCC(C(=O)Nc3ccc(-c4nc5ccccc5[nH]4)cc3)CC2)c1,23.8,32.9,20.6
Oc1ccc(Cl)c2c1C(c1ccccc1)=NCC2,-1.17,-0.25,1.69
